Records with an inconclusive call do not appear. Calls of active or inactive are those of the source. Unless noted, the call rests on the fitted dose curve; in most records, active means well fitted curve in either direction with a large enough effect (not every such curve was filed as active); inconclusive means small, poorly fitted or top-dose-only effect, or another doubt; inactive means flat fitted curve, though single readings scatter.
Assays:
[1] = target: Lysosomal acid glucosylceramidase (Homo sapiens) (UniProt P04062); assay: Glucocerebrosidase-p2 (AID 348; in the data active means potency below about 10 µM; further: potency means the concentration at half of the fitted maximal effect); settings: purified GBA, blue fluorogenic substrate, 40 min
Chain of Lysosomal acid glucosylceramidase (Homo sapiens) (P04062 whole entry, looked up): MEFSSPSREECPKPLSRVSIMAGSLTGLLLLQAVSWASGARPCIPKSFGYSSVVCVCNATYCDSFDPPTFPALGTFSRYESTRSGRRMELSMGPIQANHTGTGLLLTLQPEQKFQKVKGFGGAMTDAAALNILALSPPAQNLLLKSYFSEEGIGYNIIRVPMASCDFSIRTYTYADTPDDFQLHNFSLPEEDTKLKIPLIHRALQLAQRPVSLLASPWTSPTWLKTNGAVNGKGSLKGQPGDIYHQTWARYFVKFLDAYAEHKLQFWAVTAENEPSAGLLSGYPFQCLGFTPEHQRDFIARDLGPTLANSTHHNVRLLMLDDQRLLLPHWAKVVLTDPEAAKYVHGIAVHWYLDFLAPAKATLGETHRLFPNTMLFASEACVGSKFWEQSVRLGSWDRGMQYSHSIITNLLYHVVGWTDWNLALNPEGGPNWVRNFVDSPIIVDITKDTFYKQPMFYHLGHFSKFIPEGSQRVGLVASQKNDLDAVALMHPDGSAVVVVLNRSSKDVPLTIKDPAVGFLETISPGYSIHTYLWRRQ
Procedure, shortened: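 Compounds titrated from 0.6 nM upwards against 0.2 nM enzyme in pH 5.9 citric acid/KH2PO4, taurocholate, tween-20; blue fluorogenic substrate 80 uM, 40 min room temperature, stopped and read Ex 365/Em 440 for AC50.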

[2] = AP1 Signaling Pathway (AID 357); settings: ME-180 AP-1-bla reporter, EGF-induced, beta-lactamase ratio, 5 h; at 7.69 µM (top of the series) unless noted; further: on the % scale 0 is the no-effect control and ±100 the full control effect
Procedure, shortened: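 ME-180 cells with beta-lactamase reporter under AP-1 response element, stimulated with EC50 EGF; compounds tested in titration series, 5 h at 37 °C. CCF4 substrate added 2.5 h at room temperature; 460/530 nm emission ratio gave %activity and AC50.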

[3] = target: Cytochrome P450 1A2 (Homo sapiens) (UniProt P05177); assay: p450-cyp1a2 (AID 410; calls by dose curve; further: potency means the concentration at half of the fitted maximal effect); settings: recombinant CYP1A2, luciferin-ME demethylation, luminescence; series mostly up to 57 µM
Chain of Cytochrome P450 1A2 (Homo sapiens) (P05177 whole entry, looked up): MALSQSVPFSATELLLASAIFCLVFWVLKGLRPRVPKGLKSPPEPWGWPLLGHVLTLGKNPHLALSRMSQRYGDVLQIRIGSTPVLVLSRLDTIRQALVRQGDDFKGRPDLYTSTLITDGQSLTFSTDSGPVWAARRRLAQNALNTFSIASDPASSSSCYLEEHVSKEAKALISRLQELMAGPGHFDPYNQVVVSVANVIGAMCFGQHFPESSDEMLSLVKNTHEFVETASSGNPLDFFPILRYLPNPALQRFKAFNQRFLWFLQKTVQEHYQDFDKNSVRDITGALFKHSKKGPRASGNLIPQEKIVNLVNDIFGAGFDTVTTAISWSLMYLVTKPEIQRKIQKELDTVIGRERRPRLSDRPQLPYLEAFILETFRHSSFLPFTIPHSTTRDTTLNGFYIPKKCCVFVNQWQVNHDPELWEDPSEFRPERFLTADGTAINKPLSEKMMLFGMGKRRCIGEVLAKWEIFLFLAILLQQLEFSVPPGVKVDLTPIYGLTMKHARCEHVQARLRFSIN
Procedure, shortened: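 Human CYP1A2 (20nM) demethylated Luciferin-ME at its Km (100uM) in 100mM KPO4. After 10 min compound preincubation, NADPH regeneration ran the reaction 60 min at room temperature. Luciferin was read by luminescence, normalized to 57 uM furafylline.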

[4] = NFAT Signaling Pathway (AID 444); settings: Jurkat NFAT-bla M1, carbachol, beta-lactamase ratio, 5 h; at 7.69 µM (top of the series) unless noted;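 further: carbachol stimulus at about its EC50 of 1 µM final; on the % scale 0 is the no-effect control and ±100 the full control effect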
Procedure, shortened: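 Read-out: CCF4 FRET ratio (460 nm/530 nm) after 1 h RT dye loading, used for %activity and AC50 from titration series. Cells: Jurkat NFAT-β-lactamase/M1 line, treated with compound plus 1 uM carbachol for 5 h, 37 °C.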

[5] = Stat Signaling Pathway (AID 446); settings: ME-180 SIE beta-lactamase reporter, IL-6 stimulated, 5 h; at 7.69 µM (top of the series) unless noted;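 further: ME-180 cervical cancer cells given 40 pM IL-6 alongside compound; SIE-controlled beta-lactamase reporter measured as 460/530 nm FRET emission ratio; on the % scale 0 is the no-effect control and ±100 the full control effect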
Procedure, shortened: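 IL-6/STAT signaling read in ME-180 cells via an SIE beta-lactamase reporter. Stimulus was 40 pM IL-6 (its AC50) for 5 hrs, so both activation and inhibition register.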

[6] = target: Glucocorticoid receptor (Homo sapiens) (UniProt P04150); assay: GR-GFP Redistribution (AID 450;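 active means compounds whose dose series gives a full or clear partial fitted curve of increased nuclear translocation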; further: potency means the concentration at half of the fitted maximal effect); settings: U2OS GR-GFP nuclear translocation, laser cytometry, 2 h
Chain of Glucocorticoid receptor (Homo sapiens) (P04150 whole entry, looked up, the tested form may be a part): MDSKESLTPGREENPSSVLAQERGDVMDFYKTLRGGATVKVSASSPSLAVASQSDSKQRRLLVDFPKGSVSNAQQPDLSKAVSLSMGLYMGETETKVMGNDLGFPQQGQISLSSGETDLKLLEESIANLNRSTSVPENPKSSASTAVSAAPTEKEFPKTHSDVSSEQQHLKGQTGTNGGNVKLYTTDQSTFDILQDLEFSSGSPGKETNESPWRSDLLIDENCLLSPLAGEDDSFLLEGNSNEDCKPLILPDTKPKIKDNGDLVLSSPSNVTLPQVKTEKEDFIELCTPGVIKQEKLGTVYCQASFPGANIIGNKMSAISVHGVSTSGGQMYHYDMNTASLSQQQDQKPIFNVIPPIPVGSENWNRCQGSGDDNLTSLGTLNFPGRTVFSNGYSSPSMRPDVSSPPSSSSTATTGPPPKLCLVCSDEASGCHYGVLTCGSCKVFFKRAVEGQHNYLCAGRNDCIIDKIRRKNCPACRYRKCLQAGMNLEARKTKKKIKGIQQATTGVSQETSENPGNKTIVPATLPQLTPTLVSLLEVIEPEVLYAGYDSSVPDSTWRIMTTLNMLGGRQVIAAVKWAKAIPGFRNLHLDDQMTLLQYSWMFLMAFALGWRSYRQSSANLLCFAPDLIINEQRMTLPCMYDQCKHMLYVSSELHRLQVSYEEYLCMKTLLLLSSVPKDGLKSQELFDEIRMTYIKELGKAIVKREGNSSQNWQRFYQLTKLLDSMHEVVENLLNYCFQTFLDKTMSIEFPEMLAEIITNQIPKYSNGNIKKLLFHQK

[7] = target: Glucocorticoid receptor (Homo sapiens) (UniProt P04150); assay: GR-EFC Redistribution (AID 451; calls by dose curve; further: potency means the concentration at half of the fitted maximal effect); settings: CHO-K1 GR-EFC translocation, beta-gal luminescence, 2 h
Procedure, shortened: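 Translocation of GR-ED fusion to nuclear EA restores b-gal, read by luminescence after 1 h room-temperature detection. Engineered CHO-K1 biosensor cells, 1,000/well, exposed 2 h at 37 C to titrations up to 46 uM final.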

[8] = target: Mitogen-activated protein kinase 10 (Mus musculus) (UniProt Q61831); assay: JNK3 AlphaScreen Assay (AID 530); settings: JNK3 lysate, c-Jun phosphorylation; series mostly up to 57.1 µM;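 further: kinase came from lysate of stimulated human HepG2 cells; signal reports phosphorylation of biotinylated GST-cJun 1-79 at Ser73 with 10 µM ATP; on the % scale 0 is the no-effect control and ±100 the full control effect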
Procedure, shortened: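 Room-temperature AlphaScreen kinase assay; pre-activated HepG2 lysate as JNK3 source, biotin-GST-cJun(1-79) substrate, 10 uM ATP, compound 15 min preincubation.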

[9] = target: 3',5'-cyclic-AMP phosphodiesterase 4B (Homo sapiens) (UniProt Q07343); assay: qHTS Assay for Inhibitors of PDE-IV (AID 607; active means well fitted activation curve with a large enough effect in the main read-out, with a control signal flat, not every such curve was filed as active; further: % of control where 0% means no effect); settings: HEK293 ACTOne CNG channel cells, membrane potential fluorescence; series mostly up to 22.9 µM
Chain of 3',5'-cyclic-AMP phosphodiesterase 4B (Homo sapiens) (Q07343 whole entry, looked up): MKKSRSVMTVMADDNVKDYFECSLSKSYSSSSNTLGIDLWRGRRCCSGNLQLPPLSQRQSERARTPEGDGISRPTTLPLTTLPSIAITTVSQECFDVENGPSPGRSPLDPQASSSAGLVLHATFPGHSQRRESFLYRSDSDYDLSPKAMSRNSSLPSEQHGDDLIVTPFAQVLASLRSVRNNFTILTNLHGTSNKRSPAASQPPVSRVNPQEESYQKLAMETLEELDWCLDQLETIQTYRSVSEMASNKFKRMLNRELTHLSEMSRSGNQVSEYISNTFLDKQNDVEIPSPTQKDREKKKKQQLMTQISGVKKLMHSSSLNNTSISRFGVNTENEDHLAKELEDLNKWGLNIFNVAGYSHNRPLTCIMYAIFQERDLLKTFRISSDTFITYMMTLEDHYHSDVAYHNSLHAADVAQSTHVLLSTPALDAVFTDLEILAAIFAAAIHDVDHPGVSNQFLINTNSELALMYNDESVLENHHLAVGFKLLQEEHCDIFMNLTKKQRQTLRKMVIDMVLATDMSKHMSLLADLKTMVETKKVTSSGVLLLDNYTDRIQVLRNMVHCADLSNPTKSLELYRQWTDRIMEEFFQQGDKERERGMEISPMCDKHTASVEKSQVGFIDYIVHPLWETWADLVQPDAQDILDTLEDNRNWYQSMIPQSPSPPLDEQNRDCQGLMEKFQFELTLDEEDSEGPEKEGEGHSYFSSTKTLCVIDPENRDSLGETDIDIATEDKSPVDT
Procedure, shortened: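 Live HEK293 cells with a modified cyclic nucleotide-gated (CNG) channel report intracellular cAMP via membrane-potential dye fluorescence (ex 535/em 590 nm). Endogenous PDE-IV was targeted. Compounds were tested at up to 22.9 uM final; RO 20-1724 100 uM served as control.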

[10] = target: Cytochrome P450 3A4 (Homo sapiens) (UniProt P08684); assay: qHTS Assay for Inhibitors and Substrates of Cytochrome P450 3A4 (AID 884; active means well fitted curve in the direction sought with a large enough effect; an effect the other way counts as inactive or inconclusive; further: on the % scale 0 is the no-effect control and ±100 the full control effect; nearly all actives have a fitted effect of over 50% in size); settings: recombinant CYP3A4, Luciferin-PPXE luminescence; series mostly up to 57.1 µM
Chain of Cytochrome P450 3A4 (Homo sapiens) (P08684 whole entry, looked up): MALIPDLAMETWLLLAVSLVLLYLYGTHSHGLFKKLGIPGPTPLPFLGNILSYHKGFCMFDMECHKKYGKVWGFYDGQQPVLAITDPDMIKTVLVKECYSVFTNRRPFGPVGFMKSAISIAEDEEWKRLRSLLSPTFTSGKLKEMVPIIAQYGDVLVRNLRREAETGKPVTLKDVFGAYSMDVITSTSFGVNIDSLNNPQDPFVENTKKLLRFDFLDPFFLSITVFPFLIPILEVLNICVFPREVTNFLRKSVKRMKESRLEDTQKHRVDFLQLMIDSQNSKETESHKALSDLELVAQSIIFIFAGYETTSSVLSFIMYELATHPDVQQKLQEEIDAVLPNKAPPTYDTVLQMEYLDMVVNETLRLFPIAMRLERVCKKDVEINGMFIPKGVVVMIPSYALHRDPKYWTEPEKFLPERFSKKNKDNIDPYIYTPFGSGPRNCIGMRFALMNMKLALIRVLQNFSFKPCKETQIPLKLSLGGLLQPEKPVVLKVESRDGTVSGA
Procedure, shortened: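 20 nM human CYP3A4 with 25 uM Luciferin-PPXE (at KM) in 200 mM KPO4, preincubated 10 min with compound; NADPH regeneration started a 60 min RT reaction. Luciferin detected by luminescence, normalized to 57 uM ketoconazole as full inhibition.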

[11] = qHTS Assay for Lipid Storage Modulators (AID 1519; calls by dose curve); settings: Drosophila S3 cells, BODIPY lipid droplet/cell ratio, laser cytometry, cells loaded with oleic acid; for activity change, negative = inhibition: at 57.5 µM (top of the series)
Procedure, shortened: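 Cells seeded at 5,000 per well were treated with compounds over a concentration series and loaded with oleic acid (400 uM, as added). Lipid droplet fluorescence (488 nm excitation, 500-530 nm channel) was read by laser-scanning cytometry and normalized to 20 uM Triacsin C.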

[12] = Primary qHTS for small molecule stabilizers of the endoplasmic reticulum resident proteome: Secreted ER Calcium Modulated Protein (SERCaMP) assay (AID 1508630; active means well fitted curve in the direction sought with a large enough effect; an effect the other way counts as inactive or inconclusive; further: on the % scale 0 is the no-effect control and ±100 the full control effect); settings: SH-SY5Y GLuc-SERCaMP (Gaussia luciferase released on ER calcium loss) secretion, thapsigargin, luminescence; series mostly up to 38.4 µM
Procedure, shortened: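 GLuc-SERCaMP-expressing SH-SY5Y cells, pretreated 16 h with compound, are challenged with thapsigargin to empty ER calcium stores; after 4 h, coelenterazine is added directly to the medium and luminescence is imaged.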

[13] = target: Cytochrome P450 3A4 (Homo sapiens) (UniProt P08684); assay: qHTS Assay for Activators of Cytochrome P450 3A4 (AID 885; active means well fitted curve in the direction sought with a large enough effect; an effect the other way counts as inactive or inconclusive; further: nearly all actives have a fitted effect of over 65% in size); settings: recombinant CYP3A4, Luciferin-PPXE luminescence, 60 min; series mostly up to 57.1 µM
Procedure, shortened: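 Quantitative HTS format: compounds preincubated with 20nM human CYP3A4 and Luciferin-PPXE substrate at KM, reaction started by NADPH regeneration, stopped after 60 min, luciferase luminescence read 20 min later.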

[14] = Confirmation and Secondary Assay for Modulators of Hemoglobin Beta Chain Splicing at IVS2 654 locus (AID 910; active means well fitted curve in the direction sought with a large enough effect; an effect the other way counts as inactive or inconclusive;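 further: HeLa cells stably carrying EGFP split by mutant beta-globin IVS2-654 intron; per-well total GFP intensity by laser scanning cytometry after 2-day treatment; % of control where 0% means no effect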); settings: HeLa EGFP-654 splicing reporter, GFP fluorescence, 48 h; series mostly up to 38.3 µM
Procedure, shortened: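 Readout: per-well total peak green fluorescence (488 nm ex, 500–520 nm em) from objects 5–250 µm, reflecting correct splicing of an EGFP-654 reporter. Compounds were applied for 2 days at 37 °C to overnight-plated HeLa EGFP-654 cells; controls were DMSO and 500 nM IVS2-654 PNA.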

[15] = qHTS Assay for Identification of Small Molecule Agonists for Hypoxia Response Element Signaling Pathway (AID 914; active means well fitted activation curve with a large enough effect in the signal ratio, with a control signal flat, not every such curve was filed as active; the % refers to the signal ratio; further: % of control where 0% means no effect); settings: ME-180 (cervical carcinoma) HRE-bla reporter, beta-lactamase ratio, CoCl2, 17 h; activation: stronger effect = higher value
Procedure, shortened: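 Compounds in a titration series were added to ME-180 reporter cells alongside an EC50 level of CoCl2. After 17 hours, beta-lactamase activity was read as the 460nm/530nm emission ratio of CCF4, giving AC50 values.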

[16] = Confirmation and Secondary Assay for Modulators of Hemoglobin Beta Chain Splicing at IVS2 705 locus (AID 930; active means well fitted curve in the direction sought with a large enough effect; an effect the other way counts as inactive or inconclusive;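 further: HeLa cells stably expressing the EGFP-705 splicing reporter; GFP fluorescence per well restored by corrected splicing of the IVS2-705 intron in EGFP; % of control where 0% means no effect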); settings: HeLa EGFP-705 splicing reporter, GFP fluorescence, 48 h; series mostly up to 38.3 µM
Procedure, shortened: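 Assay measures total GFP intensity per well in HeLa EGFP-705 cells after 2 days with compound; mis-splicing normally truncates EGFP, so fluorescence indicates corrected splicing.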

[17] = target: Ubiquitin carboxyl-terminal hydrolase 1 (Homo sapiens) (UniProt O94782); assay: Inhibitors of USP1/UAF1: Pilot qHTS (AID 504865; active means well fitted curve in the direction sought with a large enough effect; an effect the other way counts as inactive or inconclusive;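 further: rhodamine fluorescence freed from ubiquitin-rhodamine substrate followed over time; top concentration of the series differs between compounds; on the % scale 0 is the no-effect control and ±100 the full control effect; nearly all actives have a fitted effect of over 35% in size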); settings: purified USP1/UAF1, Ub-rhodamine cleavage fluorescence; series mostly up to 54.9 µM
Chain of Ubiquitin carboxyl-terminal hydrolase 1 (Homo sapiens) (O94782 whole entry, looked up): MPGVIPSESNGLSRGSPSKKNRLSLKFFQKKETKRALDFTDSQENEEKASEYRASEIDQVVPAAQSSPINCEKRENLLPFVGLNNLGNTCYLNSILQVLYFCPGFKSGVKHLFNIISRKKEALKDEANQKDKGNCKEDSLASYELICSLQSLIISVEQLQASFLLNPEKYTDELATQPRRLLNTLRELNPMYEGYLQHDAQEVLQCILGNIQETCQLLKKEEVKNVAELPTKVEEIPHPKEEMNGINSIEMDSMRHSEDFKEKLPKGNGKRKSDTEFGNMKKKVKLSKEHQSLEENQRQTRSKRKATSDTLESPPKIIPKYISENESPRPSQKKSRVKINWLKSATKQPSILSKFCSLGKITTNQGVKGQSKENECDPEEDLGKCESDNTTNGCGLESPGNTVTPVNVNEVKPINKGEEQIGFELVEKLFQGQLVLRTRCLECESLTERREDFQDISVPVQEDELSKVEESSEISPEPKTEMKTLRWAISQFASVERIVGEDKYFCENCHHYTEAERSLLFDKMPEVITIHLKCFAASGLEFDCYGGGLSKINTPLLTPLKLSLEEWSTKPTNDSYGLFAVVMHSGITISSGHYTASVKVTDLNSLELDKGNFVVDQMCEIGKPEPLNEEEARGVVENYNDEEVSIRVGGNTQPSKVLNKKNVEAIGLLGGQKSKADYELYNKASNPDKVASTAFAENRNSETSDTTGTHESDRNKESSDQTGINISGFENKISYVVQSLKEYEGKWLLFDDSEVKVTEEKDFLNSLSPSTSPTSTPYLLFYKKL
Procedure, shortened: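 1nM USP1/UAF1 + cpd, 15 min RT; start w/ Ub-Rho 150nM final; kinetic FL 480/540 nm, 6 reads q60 s. Buffer 50mM HEPES pH 7.8, 0.5mM EDTA, 1mM TCEP, 0.01% Tween-20, 0.1 mg/ml BSA.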

[18] = target: Cytochrome P450 2D6 (Homo sapiens) (UniProt P10635); assay: qHTS Assay for Inhibitors and Substrates of Cytochrome P450 2D6 (AID 891; active means well fitted curve in the direction sought with a large enough effect; an effect the other way counts as inactive or inconclusive; further: potency means the concentration at half of the fitted maximal effect; nearly all actives have a fitted effect of over 60% in size); settings: recombinant CYP2D6, luciferin-ME EGE luminescence; series mostly up to 57.1 µM
Chain of Cytochrome P450 2D6 (Homo sapiens) (P10635 whole entry, looked up): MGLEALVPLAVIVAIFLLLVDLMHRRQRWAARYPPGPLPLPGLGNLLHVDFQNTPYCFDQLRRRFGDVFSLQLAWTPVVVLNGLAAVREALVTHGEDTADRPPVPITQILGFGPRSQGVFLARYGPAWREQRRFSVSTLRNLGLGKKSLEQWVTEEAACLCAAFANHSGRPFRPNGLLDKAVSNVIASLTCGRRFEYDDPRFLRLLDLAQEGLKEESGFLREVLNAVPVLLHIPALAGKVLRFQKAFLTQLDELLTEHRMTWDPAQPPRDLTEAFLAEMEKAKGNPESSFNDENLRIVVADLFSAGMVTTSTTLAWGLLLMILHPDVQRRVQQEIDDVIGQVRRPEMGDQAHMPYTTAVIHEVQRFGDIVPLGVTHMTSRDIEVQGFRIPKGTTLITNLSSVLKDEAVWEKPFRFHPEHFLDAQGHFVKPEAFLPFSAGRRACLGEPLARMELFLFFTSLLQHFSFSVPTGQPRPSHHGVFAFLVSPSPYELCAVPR
Procedure, shortened: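 Human CYP2D6 (5 nM) with 30 uM Luciferin-ME EGE (at Km) in 100 mM KPO4, compound preincubated 10 min, then NADPH regeneration system for 60 min at room temperature. Luciferin read by luminescence; normalized to 1.43 uM quinidine.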

[19] = target: Cytochrome P450 2C19 (Homo sapiens) (UniProt P33261); assay: qHTS Assay for Inhibitors and Substrates of Cytochrome P450 2C19 (AID 899; active means well fitted curve in the direction sought with a large enough effect; an effect the other way counts as inactive or inconclusive; further: potency means the concentration at half of the fitted maximal effect; nearly all actives have a fitted effect of over 60% in size); settings: recombinant CYP2C19, luciferin-H EGE luminescence; series mostly up to 57.1 µM
Chain of Cytochrome P450 2C19 (Homo sapiens) (P33261 whole entry, looked up): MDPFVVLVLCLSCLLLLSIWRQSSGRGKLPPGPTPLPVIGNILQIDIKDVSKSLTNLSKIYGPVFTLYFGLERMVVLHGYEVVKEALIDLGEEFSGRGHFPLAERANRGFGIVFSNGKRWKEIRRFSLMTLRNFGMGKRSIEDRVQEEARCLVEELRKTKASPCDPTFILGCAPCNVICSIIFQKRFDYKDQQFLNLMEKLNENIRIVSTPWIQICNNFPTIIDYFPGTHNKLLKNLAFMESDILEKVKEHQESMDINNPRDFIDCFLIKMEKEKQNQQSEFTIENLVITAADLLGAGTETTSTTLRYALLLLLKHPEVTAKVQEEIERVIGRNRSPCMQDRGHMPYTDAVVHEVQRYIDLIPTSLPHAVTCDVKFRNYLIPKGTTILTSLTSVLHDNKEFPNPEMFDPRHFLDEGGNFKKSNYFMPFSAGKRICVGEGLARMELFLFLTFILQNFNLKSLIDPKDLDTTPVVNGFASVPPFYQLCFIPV
Procedure, shortened: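 Reactions contain 5nM enzyme, 10uM Luciferin-H EGE (KM) and 50mM KPO4; compound preincubates 10 min at 37C, NADPH regeneration starts turnover for 60 min. Luminescence after detection reagent gives activity.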

[20] = measured here: cell count channel max response
[21] = measured here: lipid channel max response

Cn1c(=O)c(-c2cc(F)cc(F)c2)nc2cnc(Oc3ccccc3)nc21
Potency [1]: > 11.4 µM (inactive) | activity change, negative = inhibition [2]: -7.91% (inactive) | Potency [3]: 2 µM (active) | activity change, negative = inhibition [4]: 3.31% (inactive) | activity, negative = inhibition [5]: 0.814% (inactive) | Potency [6]: > 9.22 µM (inactive) | Potency [7]: > 46 µM (inactive) | outcome [8]: inactive | Potency [9]: inactive | Potency [10]: inactive | activity change, negative = inhibition [11]: -4.93% (inactive) | max response [11, 20]: 21.4% | max response [11, 21]: 16.5% | Potency [12]: inactive

CNc1ncncc1-c1ccccc1OC
Potency [1]: > 11.4 µM (inactive) | activity change, negative = inhibition [2]: -10.6% (inactive) | Potency [3]: 1.58 µM (active) | activity change, negative = inhibition [4]: 8.73% (inactive) | activity, negative = inhibition [5]: 6.99% (inactive) | Potency [7]: > 46 µM (inactive) | outcome [8]: inactive | Potency [9]: inactive | Potency [13]: inactive | outcome [14]: inactive | activation [15]: 5.66% (inactive) | outcome [16]: inactive | activity change, negative = inhibition [11]: 5.61% (inactive) | max response [11, 20]: 8.32% | max response [11, 21]: 13.5% | Potency [17]: inactive | Potency [12]: inactive

COc1ccc(-n2c(=O)c(C)nc3cnc(Oc4ccccc4)nc32)cc1
Potency [1]: > 11.4 µM (inactive) | activity change, negative = inhibition [2]: -0.42% (inactive) | Potency [3]: 7.94 µM (active) | activity change, negative = inhibition [4]: 4.01% (inactive) | activity, negative = inhibition [5]: -17.4% (inactive) | Potency [6]: > 9.22 µM (inactive) | Potency [7]: > 46 µM (inactive) | outcome [8]: inactive | Potency [9]: inactive | Potency [13]: inactive | activity change, negative = inhibition [11]: 1.98% (inactive) | max response [11, 20]: 16.7% | max response [11, 21]: 20.5% | Potency [12]: inactive

O=c1c(-c2ccccc2)nc2cnc(Oc3ccccc3)nc2n1Cc1cccs1
Potency [1]: > 11.4 µM (inactive) | activity change, negative = inhibition [2]: -0.0665% (inactive) | Potency [3]: 2.51 µM (active) | activity change, negative = inhibition [4]: -0.0107% (inactive) | activity, negative = inhibition [5]: 3.84% (inactive) | Potency [6]: > 9.22 µM (inactive) | Potency [7]: > 46 µM (inactive) | outcome [8]: inactive | Potency [9]: inactive | activity change, negative = inhibition [11]: -10.3% (inactive) | max response [11, 20]: 21.8% | max response [11, 21]: 12.8% | Potency [12]: inactive

CC(=O)NCCNc1nc(-c2ccccc2C(F)(F)F)nc2ccccc12
Potency [1]: > 11.4 µM (inactive) | activity change, negative = inhibition [2]: 3.94% (inactive) | Potency [3]: 15.8 µM (active) | activity change, negative = inhibition [4]: 4.42% (inactive) | activity, negative = inhibition [5]: -7.86% (inactive) | Potency [7]: > 46 µM (inactive) | outcome [8]: inactive | Potency [9]: inactive | Potency [13]: inactive | Potency [18]: 3.98 µM (active) | outcome [14]: inactive | outcome [16]: inactive | activity change, negative = inhibition [11]: 9.13% (inactive) | max response [11, 20]: 11.9% | max response [11, 21]: 23% | Potency [17]: inactive | Potency [12]: inactive

COc1cccc(-c2nccc(-n3ccnc3)n2)c1
Potency [1]: > 11.4 µM (inactive) | activity change, negative = inhibition [2]: 9.38% (inactive) | Potency [3]: 0.0316 µM (active) | activity change, negative = inhibition [4]: 14% (inactive) | activity, negative = inhibition [5]: -0.599% (inactive) | Potency [6]: > 46 µM (inactive) | Potency [7]: > 46 µM (inactive) | outcome [8]: inactive | Potency [9]: inactive | Potency [13]: inactive | Potency [18]: 7.94 µM (active) | Potency [19]: 2.51 µM (active) | outcome [14]: inactive | outcome [16]: inactive | activity change, negative = inhibition [11]: 4.69% (inactive) | max response [11, 20]: 4.96% | max response [11, 21]: 13.1% | Potency [12]: inactive

Reference: PubChem BioAssay (NCATS)
